# Screening results (PubChem BioAssay)
# Shown are actives, neighbours in structure and some others; about 2.4% of the full set was active somewhere.
# FEN1 inh: inhibitors of human flap endonuclease 1; P39748; Potency, µM (top dose mostly 114 µM), without a hit: at the highest dose activity change, negative = inhibition, most hits filed as inhibitors; actives 0.35% (n = 390,000); Recombinant FEN1 flap cleavage, fluorescence, 15 min; AID 588795; also: % is scaled to controls: 0 for no effect and ±100 for the full control effect; nearly all actives have a fitted effect of over 65% in size
#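 Steps: FEN1 (10 nM) dispensed; compound added by pin tool; 15 min at room temperature; substrate added to 50 nM final; reads at 0 min and 15 min; data normalized and fitted (four-parameter Hill).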
# Pol eta inh: DNA polymerase eta (human) inhibition; recombinant Pol eta, fluorescent DNA replication assay; Potency, µM (highest dose often 114 µM), inactives show at the top dose activity change, negative = inhibition, actives largely listed as inhibitors; Q9Y253; actives 1.2% (n = 390,000); also: % is scaled to controls: 0 for no effect and ±100 for the full control effect
#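 Fluorescent replication assay: 50 nM final substrate added after a 15 min room-temperature compound preincubation with 10 nM enzyme. Signal taken at 0 min and again at 10 min.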
# WRN helicase inh: WRN helicase (human) inhibition | Q14191 | WRN helicase unwinding, fluorescent forked duplex, kinetic | Potency, µM (top dose mostly 114 µM), for the others: top-dose activity change, negative = inhibition, usual class: inhibitors | actives 0.46% (n = 360,000); also: % is scaled to controls: 0 for no effect and ±100 for the full control effect; nearly all actives have a fitted effect of over 55% in size
#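 WRN at 20 nM final preincubated with compound 15 min at room temperature; reaction started with 100 nM fluorophore/quencher forked duplex oligonucleotide and 2 mM ATP final. Unwinding followed kinetically by red fluorescence (ex 525, em 598 nm).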
# Pol beta inh: DNA polymerase beta (human) inhibition. Pol beta primer extension/strand displacement, fluorescence kinetic. actives 1.3% (n = 340,000). P06746. Potency, µM (series often up to 114 µM), inactives show at the highest dose activity change, negative = inhibition, actives largely listed as inhibitors. AID 485314; also: % is scaled to controls: 0 for no effect and ±100 for the full control effect
#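 Kinetic readout of DNA synthesis with strand displacement by Pol beta. Compound and 10 nM enzyme sit 15 min at room temperature; 50 nM substrate starts the reaction, read immediately and at 10 min.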
# POLK inh: inhibitors of human DNA polymerase kappa; actives 0.53% (n = 400,000); Q9UBT6; purified Pol kappa, fluorescent DNA synthesis assay, 10 min; Potency, µM (top dose mostly 107 µM), inactives show at the highest dose activity, negative = inhibition, usual class: inhibitors; also: % is scaled to controls: 0 for no effect and ±100 for the full control effect
#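 Inhibition of 10 nM Pol kappa is measured by a fluorescent read-out at 0 and 10 min following addition of 50 nM substrate (final), with a 15-min room-temperature compound preincubation.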
# POLI inh: blocks human DNA polymerase iota activity; Potency, µM (doses to about 115 µM), without a hit: at the top dose activity, negative = inhibition, actives largely listed as inhibitors; actives 1% (n = 390,000); Pol iota fluorescent replication assay, 10 min; Q9UNA4; AID 588590
# Target sequence (Q9UNA4 whole entry, looked up): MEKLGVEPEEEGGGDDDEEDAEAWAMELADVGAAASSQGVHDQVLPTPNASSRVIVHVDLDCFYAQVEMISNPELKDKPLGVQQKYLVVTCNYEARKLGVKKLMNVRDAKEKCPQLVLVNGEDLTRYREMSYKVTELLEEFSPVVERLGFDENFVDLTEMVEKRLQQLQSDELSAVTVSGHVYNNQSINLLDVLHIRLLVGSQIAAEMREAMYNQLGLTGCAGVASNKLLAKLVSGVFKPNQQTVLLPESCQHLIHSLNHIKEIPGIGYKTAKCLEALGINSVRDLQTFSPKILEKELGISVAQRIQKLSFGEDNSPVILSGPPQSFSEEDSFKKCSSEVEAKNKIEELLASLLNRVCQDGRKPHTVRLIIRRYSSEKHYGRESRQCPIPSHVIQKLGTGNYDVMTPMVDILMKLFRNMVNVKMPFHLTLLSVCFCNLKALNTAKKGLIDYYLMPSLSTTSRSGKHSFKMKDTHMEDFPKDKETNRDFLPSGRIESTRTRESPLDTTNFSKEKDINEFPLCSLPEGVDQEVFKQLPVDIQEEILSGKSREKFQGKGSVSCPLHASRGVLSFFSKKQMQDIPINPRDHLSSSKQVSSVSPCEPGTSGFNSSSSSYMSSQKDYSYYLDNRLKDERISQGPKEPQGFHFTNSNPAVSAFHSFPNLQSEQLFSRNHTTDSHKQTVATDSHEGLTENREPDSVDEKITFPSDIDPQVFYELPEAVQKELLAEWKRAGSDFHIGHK
#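 Pol iota at 10 nM preincubated 15 min with compounds at room temperature; reaction started with fluorescent substrate, 50 nM final. Fluorescence read kinetically at 0 and 10 min; buffer-only wells as negative control.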
# An asterisk follows results filed as active; ? = inconclusive; · = no result given; [ ] = remark or other dose. Calls follow the shape of the dose curve; as a rule, active = well fitted curve in the direction sought with a large enough effect; inconclusive = small, poorly fitted or top-dose-only effect, or another doubt; inactive = no such curve, though single readings can be large; an effect the other way counts as inactive or inconclusive. Potency is read from the fitted curve at half-maximal effect.
SMILES,FEN1 inh,Pol eta inh,WRN helicase inh,Pol beta inh,POLK inh,POLI inh
COc1cc(C=O)cc(OC)c1[N+](=O)[O-],11%,·,·,·,-4%,11%
O=C(Nc1ccc(F)c(Cl)c1)C1CCN(S(=O)(=O)c2ccc3c(c2)CCCN3C(=O)C2CCC2)CC1,1%,-16%,·,18%,-5%[60.1 µM],38%
Cc1cc2[nH]c(=O)c(=O)[nH]c2cc1S(=O)(=O)N1CCN(c2ccccc2F)CC1,6%,-9%,-1%,-2%,4%,8%
CCn1c(=O)n(-c2ccc(F)cc2)c(=O)c2sc3ccccc3c21,-2%,-16%,·,26%,5%,22%
O=C(Cc1coc2cc3c(cc12)CCC3)OCc1cc(=O)n2c(n1)sc1ccccc12,-1%,10µM*,-20%[57.1 µM],10µM*,89µM*,?
CN(c1ccccc1)S(=O)(=O)c1nnc(NC(=O)COc2ccccc2)s1,-6%,?,-7%[11.6 µM],?,-15%,79µM*
O=C(Nc1ccc2c(c1)C(=O)NC2=O)c1ccccc1,3%,-2%,3%,23%,10%,6%
O=C(Nc1ccccc1)N1CCC2(CC1)CCN(C(=O)c1cnccn1)CC2,·,·,·,·,1%[60.1 µM],·
Nc1scc2c(C(=O)N/N=C/c3ccc(Cl)cc3)nn(-c3ccccc3)c(=O)c12,0%,-5%,-8%[57.1 µM],23%,?,6.3µM*
CCOc1cc(C(=O)OCC(=O)NCc2ccco2)cc(OCC)c1OCC,-17%,?,-13%[57.1 µM],18µM*,?,?
CC(C)(C)NS(=O)(=O)c1ccc(CCC(=O)NCc2ccco2)cc1,-12%,1%,-10%,1%,-7%,15%
O=C(NCCN1CCN(c2ccccc2)CC1)C1(S(=O)(=O)c2ccc(Cl)cc2)CC1,-2%,-23%,-5%,0%,-13%,20%
CCOC(=O)c1c(NC(=O)COC(=O)c2ccc(NC(=O)CC#N)cc2)sc(C(=O)NC)c1C,?,10µM*,?,·,?,?
COc1cc(/C=N/Nc2ccc(Cl)c(C(=O)O)c2)ccc1OC(=O)c1ccc(F)cc1,?,79µM*,-13%[11.6 µM],-9%,-32%,?
COc1ccc(C2=CC(=O)C[C@H](c3ccc(OC)cc3)C2)cc1,6%,-24%,6%,·,-2%,8%
COc1cccc(NC(=O)c2cnc(SCC(=O)N3CCOCC3)n(C)c2=O)c1,13%,6%,·,13%,-5%[60.1 µM],-2%
COc1ccc2oc(=O)cc(CN3CCN(C(=O)c4ccccc4Br)CC3)c2c1,10%,-16%,·,3%,-10%,-1%
Cn1nc(-c2ccc(Cl)cc2)c2cc(C(=O)NCCCN3CCCC3)sc21,32µM*,9%,59%,50µM*,-25%,?
COc1ccc(/C=N/NC(=O)c2cccnc2)cc1COc1ccc([N+](=O)[O-])c(C)c1,-14%,2%,-3%,-14%,-10%,34%
COC(=O)C1=C(C)N(CCCC(=O)O)C(=O)NC1c1cc2c(cc1[N+](=O)[O-])OCO2 (stereo unspecified),?,50µM*,-11%,10µM*,45µM*,13µM*
CC1=C(C)C(=O)N(c2ccccn2)C1=O,8%,-13%,0%,9%,-1%,9%
Cc1cc(NC(=O)CS(=O)CC(=O)Nc2c(C)cccc2C)ccc1-n1cnnn1 (stereo unspecified),0%,-8%,7%,49%,0%,-1%
CCOC(=O)C1CCN(c2cc3c(cc2NC(=O)c2ccccc2)n(C)c(=O)n3C)CC1,12%,-10%,0%,5%,11%,34%
C[N+]1(C)[C@@H]2CC(OC(=O)C(O)(c3cccs3)c3cccs3)C[C@H]1[C@@H]1O[C@@H]12 (stereo partly specified),·,·,·,·,8%[19.4 µM],·
O=[N+]([O-])c1cc(/C=N\Nc2nccs2)ccc1O,·,·,·,4µM*,·,·
CCCS(=O)(=O)N1CCC(N2CCN(Cc3ccc(F)cc3)C(=O)C2=O)CC1,4%,4%,·,27%,-6%[60.1 µM],5%
COc1ccccc1OC(=O)CCc1nc2ccccc2s1,12%,?,-6%,?,?,16µM*
Cc1nc2c(=O)[nH]c(=S)n(C)c2nc1C,?,4%,56µM*,56%,-16%,?
